Compounds with a hit are over-represented: about 3.2% of the library has one in this group of screens.
CRFR2-BP ag – agonists of CRF-BP/CRF-R2 complex, primary screen, cell-based, HEK293, calcium dye fluorescence, uHTS; calcium dye fluorescence (FLIPR); percent of saturating CRF peptide response; activation, % at 13.2 µM; actives 0.46% (n = 350,000); AID 588473, 2011;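 active = activation of at least 50%, plus an integration ratio under a set limit after plate pattern correction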;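 note: plate controls were neutral control wells without compound for no effect and CRF at EC100 for full effect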
aDG glyco act – activators of alpha-DG glycosylation, primary screen, uHTS, Pro5-aDG cells, AlphaScreen. alpha-DG glycosylation AlphaScreen (IIH6); 0% Pro5, 100% B10-LARGE cell signal. activation, % at 10 µM. actives 0.22% (n = 360,000);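 active = activation of at least 8% versus controls, or a plate z-score of at least 8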;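 note: Pro5 are CHO cells carrying HIG-tagged alpha-DG that lacks glycosylation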
H9c2 protect – cardioprotection against H2O2-induced cell death, primary screen, uHTS, H9c2 cells, ATPLite luminescence. H9c2 cardiomyocytes, H2O2 injury protection, 2 h. protection from H2O2 cell death, % at 20 µM. actives 0.63% (n = 360,000);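 active = compounds giving at least 50% protection of heart cells from peroxide-induced death in the single-dose screen, raw or plate-pattern-corrected value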;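 note: 0% = DMSO wells with peroxide and 100% = DMSO wells without peroxide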
FAS-TE inh – FAS thioesterase domain inhibitors, primary screen, biochemical, fluorescence intensity, uHTS. Fatty acid synthase (Homo sapiens), P49327. recombinant FAS-TE, OMFH fluorogenic substrate, fluorescence endpoint. inhibition, % at 15 µM. actives 0.67% (n = 360,000);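 active = compounds whose normalised, plate-corrected inhibition of enzyme fluorescence in the single-dose primary screen is 50% or more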;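 note: 0% = DMSO with enzyme and 100% = substrate without enzyme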
PfG6PD inh – PfG6PD enzyme inhibitors, primary screen, biochemical, fluorescence intensity, uHTS | PfGluPho enzyme, NADPH resazurin-diaphorase fluorescence | inhibition, % at 20 µM | actives 0.78% (n = 350,000);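 active = inhibition reaching at least a set limit at 20 µM in the primary screen, cut at about 59% in these data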;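 note: 0% = DMSO wells with substrate and 100% = DMSO wells lacking glucose-6-phosphate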
CRFBP-R2 block – antagonists of CRF-BP/CRF-R2 complex, primary screen, cell-based, HEK293, calcium dye fluorescence, uHTS | CRF-induced calcium fluorescence | inhibition, % at 11.8 µM | actives 0.59% (n = 350,000);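 active = inhibition of the ligand-induced calcium signal above about 50% at the single tested concentration, limit read from the data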
An asterisk follows results filed as active; x = no result given.

SMILES	CRFR2-BP ag	aDG glyco act	H9c2 protect	FAS-TE inh	PfG6PD inh	CRFBP-R2 block
CCC(=O)Oc1ccc2c(C)cc(=O)oc2c1C	4	0	59*	2	-16	-6
Cc1ccc(S(=O)(=O)N2CCOCC2)cc1C(=O)NNC(=O)c1ccoc1C	-1	0	0	1	-20	7
CC(=O)c1ccc(-c2cnc3c(NC=O)cc(-c4ccccc4Oc4ccccc4)cn23)cc1	x	0	19	17	x	x
CC(C)NC(=O)C1(C)CCCCN1Cc1ccc(OCc2ccccc2)cc1 (stereo unspecified)	x	0	-29	12	x	x
Cc1cc([N+](=O)[O-])ccc1NCc1ccc2c(c1)OCCO2	-2	0	-7	23	-1	53*
Cc1ccc(C)c(Cn2nc(-c3ccccc3)ccc2=O)c1	-1	0	-8	13	-2	-5
Clc1ccc(-c2ccc(-c3nn4c(-c5ccco5)nnc4s3)o2)cc1	-1	1	26	20	3	-40
COc1ccc2cc(C(=O)N/N=C/c3sc4ccccc4c3O)ccc2c1	166*	0	20	-10	-4	-179
O=C(NNC(=O)c1ccccc1OCc1ccccc1Cl)c1csc(N2CCOCC2)n1	0	0	52*	9	8	3
COCCn1c(SCc2nnc(-c3ccccc3)o2)nc2sc3c(c2c1=O)CCC3	1	0	-3	28	11	55*
O=C(Nc1cccc(/C=C/c2ccccn2)c1)c1ccc(-n2cncn2)cc1	1	0	69*	-8	7	-8
N#CCc1c(C#N)c(N)nc(N2CCCC(CO)C2)c1C#N (stereo unspecified)	2	0	4	-8	18	9
CSCCC(C(=O)Nc1c(C)cccc1C)N1CCC(Cc2ccccc2)CC1 (stereo unspecified)	x	4	-4	26	x	x
O=C(OCc1csc(-c2ccccc2)n1)c1ccccc1O	-1	0	-6	13	14	-10
CN1/C(=C\C=C2/SC(=S)N(CC(=O)O)C2=O)C(C)(C)c2ccccc21	263*	0	-30	-145	-5	-185
CCCCCCCC/C=C\CCCCCCCC(=O)O	7	0	6	62*	-53	34
NC(=O)Cn1cc(/C=N/NC(=O)c2ccc(Cn3cc(Cl)cn3)o2)c(-c2ccccc2)n1	0	0	-1	-3	3	34
CCOC(=O)N1CCC(NC(=O)c2cc3c(-c4ccc(OC)c(OC)c4)nn(C)c3s2)CC1	-1	0	63*	0	12	5
CCOC(=O)C1CCCN(C(=O)c2cccs2)CC1 (stereo unspecified)	x	0	2	-6	x	x
O=C(CNS(=O)(=O)c1ccc([N+](=O)[O-])cc1)N/N=C\c1ccc(O)cc1	65*	0	22	26	-19	-26
CCCNC(=O)NNC(=O)c1ccc(F)cc1	-1	0	16	-8	-4	20
O=C(O)c1ccc(COc2ccccc2C=C2C(=O)c3ccccc3C2=O)cc1	-1	0	14	-6	-8	81*
CC(OC(=O)c1ccc(S(=O)(=O)NCc2ccco2)cc1)C(=O)Nc1ccc(Cl)cn1 (stereo unspecified)	99*	0	-5	10	12	-218
O=C(Nc1cccnc1)c1ccc([N+](=O)[O-])s1	1	9.7*	-15	-6	16	2
COc1cccc(-c2cnc3c(NC=O)cc(-c4cc(OC)c(OC)c(OC)c4)cn23)c1	x	0	71*	21	x	x
COc1cc(NC(=O)c2ccco2)c(OC)cc1NC(=O)Nc1cccc(Cl)c1	2	0	65*	11	13	-36
